# Inconclusive results are not listed. Active and inactive are the calls of the source.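 Rule for the calls, unless noted: active = GFP response above 150% of the DMSO control; inconclusive = fewer than 70 events counted in any yeast strain; inactive = the rest.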
# Columns and labels:
# [1] = rapamycin-like changes in RPL19A-GFP expression – cell-based, S. cerevisiae, multiplex flow cytometry, primary screen (AID 1862; in the data active = percent of DMSO control GFP below about 86%;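 note: lower values mimic rapamycin by blocking the RPL19A rise seen in DMSO cells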); settings: S. cerevisiae RPL19A-GFP strain, flow cytometry fluorescence, 3 h; at 10 µM; stronger effect = lower value
# [2] = TOR pathway GLN3 branch reporter MEP2-GFP changes – S. cerevisiae, multiplex flow cytometry, primary screen (AID 1867;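 active = GFP response, as percent of the DMSO control, above the screen-wide mean plus 3 SD, about 139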;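 note: median GFP channel fluorescence of barcode-gated MEP2-GFP cells measured by flow cytometry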); settings: S. cerevisiae MEP2-GFP strain, 3 h, at 10 µM, stronger effect = higher value, 100% means same as DMSO wells
# [3] = TOR pathway RTG branch CIT2 reporter changes – S. cerevisiae, GFP fusion, multiplex flow cytometry, primary screen (AID 1870;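 active = percent response above a set limit, the screen-wide mean plus 3 SD, cut at about 130% in these data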;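 note: barcoded CIT2-GFP strain pooled with four other GFP strains with rapamycin as positive control; median GFP fluorescence per well over plate mean of DMSO wells so 100% = DMSO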); settings: S. cerevisiae CIT2-GFP expression, 3 h, at 10 µM, stronger effect = higher value
# [4] = TOR pathway LAP4-GFP level changes – S. cerevisiae, multiplex flow cytometry, primary screen (AID 1873;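 active = GFP signal, as percent of the solvent control, above the screen mean plus 3 SD, about 149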); settings: S. cerevisiae LAP4-GFP expression, 3 h, at 10 µM, stronger effect = higher value
# [5] = yeast AGP1-GFP level changes, GLN3 branch – cell-based, multiplex flow cytometry, S. cerevisiae, primary screen (AID 1887;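 active = GFP signal above the screen-wide mean plus 3 SD, that is over about 124.5% of the solvent control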;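 note: AGP1-GFP fusion strain of S. cerevisiae within a five-strain barcoded multiplex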); settings: 3 h, at 10 µM, stronger effect = higher value
# [6] = hit retest on RPL19A-GFP reporter strain – cell-based, S. cerevisiae, flow cytometry, cherry picks, mother/daughter gates, confirmation (AID 2270;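 active = GFP response below 50% of the DMSO control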); settings: 3 h, at 10 µM, stronger effect = lower value, 100 = same GFP as DMSO wells
# [7] = yeast TOR pathway reporter LAP4-GFP change – cell-based, cherry picks, flow cytometry, mother/daughter gates, confirmation (AID 2271);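 note: ratio of sample to DMSO plate mean so 100% equals DMSO level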; settings: S. cerevisiae LAP4-GFP strain, 3 h, at 10 µM, stronger effect = higher value, 100 means same as DMSO control
# [8] = TOR pathway reporter MEP2-GFP, retest of hits – S. cerevisiae, flow cytometry GFP, cherry picks, confirmation (AID 2272;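 active = GFP response above 150% of the DMSO control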;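 note: ratio of well signal to plate DMSO mean so 100% equals DMSO level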); settings: S. cerevisiae MEP2-GFP strain, 3 h, at 10 µM, stronger effect = higher value
# [9] = TOR pathway CIT2 reporter hit retest – S. cerevisiae, GFP fusion, cherry picks, mother/daughter gates, confirmation (AID 2274;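 active = GFP response above 150% of the DMSO level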); settings: S. cerevisiae CIT2-GFP strain, flow cytometry, 3 h, at 10 µM, stronger effect = higher value
# [10] = reduced mouse 2C T cell binding to pMHC/ICAM-1 vesicles – MLPCN validation set, flow cytometry, LFA-1/ICAM-1 modulator project, pilot screen (AID 2523;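 active = response below a set limit, under 55% cells CD8-positive and vesicle-bound, and CD8 cells' 90th-percentile brightness under 279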;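 for vesicle binding response: mean PE anti-B7-1 fluorescence of CD8+ cells relative to row control; 100% = QL9-loaded vesicles with DMSO vehicle in the same plate row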); settings: 2C mouse CD8+ T cells, at 7 µM, stronger effect = lower value; double positive events: measured here: CD8+/vesicle+ event percentage
# [11] = biological target: Integrin beta-1 (Homo sapiens) + Integrin alpha-4 (Homo sapiens) (UniProt P13612+P05556); assay: alpha4beta1 integrin LIBS antibody binding reduction – U937 cells, HUTS-21 mAb, flow cytometry, validation set, VLA-4 allosteric modulator project, pilot screen (AID 2674;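 active = inhibition above 50%, about 3 SD of the validation set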;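 note: antibody binding induced by the VLA-4 ligand LDV present at three times its Kd; 0% = LDV ligand with antibody and no compound and 100% = antibody without LDV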); settings: HUTS-21 LIBS mAb binding, at 6.7 µM, stronger effect = higher value, binding induced by LDV ligand
# Sequence of Integrin beta-1 (Homo sapiens) + Integrin alpha-4 (Homo sapiens) (P05556 whole entry, looked up): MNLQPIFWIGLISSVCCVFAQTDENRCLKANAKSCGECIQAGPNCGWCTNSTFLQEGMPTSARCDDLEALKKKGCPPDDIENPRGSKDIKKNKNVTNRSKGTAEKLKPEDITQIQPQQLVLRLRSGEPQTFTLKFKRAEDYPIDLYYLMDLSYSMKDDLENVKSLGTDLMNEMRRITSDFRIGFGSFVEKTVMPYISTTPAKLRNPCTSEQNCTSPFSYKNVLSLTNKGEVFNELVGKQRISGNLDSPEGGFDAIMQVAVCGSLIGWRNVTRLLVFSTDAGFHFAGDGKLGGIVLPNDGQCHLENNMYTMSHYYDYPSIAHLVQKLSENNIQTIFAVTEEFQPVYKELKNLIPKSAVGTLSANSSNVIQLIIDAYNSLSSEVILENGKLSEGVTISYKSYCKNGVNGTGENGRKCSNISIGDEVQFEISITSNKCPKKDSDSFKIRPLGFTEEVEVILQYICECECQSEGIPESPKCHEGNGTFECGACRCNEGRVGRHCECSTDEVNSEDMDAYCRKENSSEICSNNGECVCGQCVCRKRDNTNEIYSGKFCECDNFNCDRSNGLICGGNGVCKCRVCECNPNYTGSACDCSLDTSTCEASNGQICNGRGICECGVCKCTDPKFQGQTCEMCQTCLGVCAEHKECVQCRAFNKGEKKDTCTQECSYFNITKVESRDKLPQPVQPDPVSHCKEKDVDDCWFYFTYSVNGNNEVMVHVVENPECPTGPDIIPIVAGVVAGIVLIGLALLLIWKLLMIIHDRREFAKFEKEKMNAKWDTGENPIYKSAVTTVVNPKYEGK
# Sequence of Integrin beta-1 (Homo sapiens) + Integrin alpha-4 (Homo sapiens) (P13612 whole entry, looked up): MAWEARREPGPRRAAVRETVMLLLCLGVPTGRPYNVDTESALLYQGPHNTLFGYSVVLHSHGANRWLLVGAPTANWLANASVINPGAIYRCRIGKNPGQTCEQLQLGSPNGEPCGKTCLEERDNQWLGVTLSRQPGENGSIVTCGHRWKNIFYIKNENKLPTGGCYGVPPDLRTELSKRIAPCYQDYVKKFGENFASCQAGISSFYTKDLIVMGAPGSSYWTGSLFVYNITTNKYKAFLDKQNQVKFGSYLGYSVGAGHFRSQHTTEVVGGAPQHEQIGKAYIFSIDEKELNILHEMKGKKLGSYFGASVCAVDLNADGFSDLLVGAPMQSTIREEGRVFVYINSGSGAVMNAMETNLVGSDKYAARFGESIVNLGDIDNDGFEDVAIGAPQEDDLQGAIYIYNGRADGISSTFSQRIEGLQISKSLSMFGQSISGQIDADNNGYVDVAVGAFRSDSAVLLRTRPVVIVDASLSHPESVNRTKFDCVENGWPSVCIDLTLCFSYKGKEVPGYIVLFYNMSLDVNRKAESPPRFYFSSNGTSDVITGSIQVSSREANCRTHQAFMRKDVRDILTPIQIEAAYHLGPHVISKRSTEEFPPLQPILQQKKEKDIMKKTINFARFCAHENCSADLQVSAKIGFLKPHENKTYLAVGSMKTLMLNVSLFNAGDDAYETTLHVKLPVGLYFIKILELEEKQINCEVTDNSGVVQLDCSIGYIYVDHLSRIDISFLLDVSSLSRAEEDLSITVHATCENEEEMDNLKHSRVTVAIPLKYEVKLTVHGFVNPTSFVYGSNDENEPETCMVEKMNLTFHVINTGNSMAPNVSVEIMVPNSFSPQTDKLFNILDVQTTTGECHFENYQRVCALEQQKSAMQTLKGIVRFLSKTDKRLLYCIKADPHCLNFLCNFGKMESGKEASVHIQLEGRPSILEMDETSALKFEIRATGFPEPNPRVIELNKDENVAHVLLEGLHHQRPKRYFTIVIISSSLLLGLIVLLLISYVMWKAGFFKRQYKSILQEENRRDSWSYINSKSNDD
# [12] = calorie-restriction mimetic ROS inhibitors, yeast – validation compound set, pilot screen (AID 2706;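 active = superoxide response below 65% of plate, a cut near 3 SD across the whole screen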;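 note: yeast exposed to compound for one week at 30 degrees C before staining; 100% = mean of all compound wells on the same plate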); settings: S. cerevisiae aging, superoxide DHE fluorescence; at 10 µM; stronger effect = lower value
# [13] = biological target: Beta-adrenergic receptor kinase 1 (Homo sapiens) (UniProt P25098); assay: GRK2 binders displacing RNA aptamer, biochemical, validation, human GRK2, bead flow cytometry (AID 488806;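 active = aptamer binding inhibition above 30%, about 3 SD of noise from non-fluorescent compounds; inactive = inhibition at or below 30%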); settings: bead-bound GRK2, FAM-aptamer displacement, at 10 µM, stronger effect = higher value
# Sequence of Beta-adrenergic receptor kinase 1 (Homo sapiens) (P25098 whole entry, looked up): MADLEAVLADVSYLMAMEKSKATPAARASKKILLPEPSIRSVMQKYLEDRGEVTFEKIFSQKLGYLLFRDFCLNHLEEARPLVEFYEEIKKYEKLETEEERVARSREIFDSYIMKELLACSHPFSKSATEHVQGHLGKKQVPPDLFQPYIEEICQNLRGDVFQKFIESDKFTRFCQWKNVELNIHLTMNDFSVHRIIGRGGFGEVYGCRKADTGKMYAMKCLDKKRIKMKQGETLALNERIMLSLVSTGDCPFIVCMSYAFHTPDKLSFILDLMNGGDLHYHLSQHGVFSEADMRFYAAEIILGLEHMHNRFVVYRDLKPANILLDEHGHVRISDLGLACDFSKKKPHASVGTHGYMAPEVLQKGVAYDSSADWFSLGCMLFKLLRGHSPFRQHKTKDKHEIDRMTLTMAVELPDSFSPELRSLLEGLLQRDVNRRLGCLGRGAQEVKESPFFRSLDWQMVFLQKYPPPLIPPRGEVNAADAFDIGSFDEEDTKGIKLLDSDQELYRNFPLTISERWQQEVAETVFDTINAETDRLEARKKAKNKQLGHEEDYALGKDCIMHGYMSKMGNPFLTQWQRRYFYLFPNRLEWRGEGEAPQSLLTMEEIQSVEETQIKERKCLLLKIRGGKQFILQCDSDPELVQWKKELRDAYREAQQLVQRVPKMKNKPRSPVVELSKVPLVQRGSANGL
# [14] = biological target: AP-2 complex subunit beta (Homo sapiens) (UniProt P63010); assay: beta-arrestin/AP2 interaction blockers – biochemical, validation set, GST-AP2 beads, flow cytometry, pilot screen (AID 504541;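 active = inhibition above 54%, about 3 SD of non-fluorescent compounds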;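 note: AP2 carries R879A mutation and is captured from E. coli lysate; bead-bound FITC arrestin peptide fluorescence measuring arrestin peptide binding to AP2; 0% = DMSO wells and 100% = excess unlabeled arrestin peptide control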); settings: FITC arrestin peptide, at 10 µM, stronger effect = higher value, AP2 beta2 appendage fragment, R879A mutant
# Sequence of AP-2 complex subunit beta (Homo sapiens) (P63010 whole entry, looked up, the tested form may be a part, one chain of several): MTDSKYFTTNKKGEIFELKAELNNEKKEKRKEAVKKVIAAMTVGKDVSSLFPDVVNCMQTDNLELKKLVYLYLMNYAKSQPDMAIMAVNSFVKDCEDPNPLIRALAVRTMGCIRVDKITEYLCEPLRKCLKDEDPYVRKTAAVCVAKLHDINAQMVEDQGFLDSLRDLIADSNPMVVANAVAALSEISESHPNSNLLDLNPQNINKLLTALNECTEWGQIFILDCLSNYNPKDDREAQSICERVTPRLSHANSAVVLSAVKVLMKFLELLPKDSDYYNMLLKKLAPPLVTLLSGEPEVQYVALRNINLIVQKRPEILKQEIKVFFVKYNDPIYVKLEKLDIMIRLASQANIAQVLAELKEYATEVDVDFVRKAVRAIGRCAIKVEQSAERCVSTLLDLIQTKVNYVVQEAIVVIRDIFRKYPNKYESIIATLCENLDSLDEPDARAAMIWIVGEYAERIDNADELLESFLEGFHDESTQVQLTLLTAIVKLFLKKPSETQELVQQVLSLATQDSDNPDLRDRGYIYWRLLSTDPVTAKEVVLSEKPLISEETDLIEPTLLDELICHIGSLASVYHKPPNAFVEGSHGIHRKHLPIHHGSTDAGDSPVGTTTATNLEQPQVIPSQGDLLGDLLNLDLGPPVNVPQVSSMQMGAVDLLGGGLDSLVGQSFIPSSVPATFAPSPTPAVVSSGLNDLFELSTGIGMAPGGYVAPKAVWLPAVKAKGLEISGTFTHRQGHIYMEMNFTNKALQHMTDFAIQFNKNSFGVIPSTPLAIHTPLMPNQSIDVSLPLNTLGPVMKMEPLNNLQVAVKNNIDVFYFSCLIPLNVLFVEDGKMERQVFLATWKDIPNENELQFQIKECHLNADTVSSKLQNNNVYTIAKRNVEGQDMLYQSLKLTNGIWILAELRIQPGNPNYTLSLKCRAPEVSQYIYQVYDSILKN
# [15] = cytosolic pH regulators acting via V-ATPase – S. cerevisiae, pHLuorin, HTS validation (AID 504600; in the data active = response above about 15%;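 note: plate controls were DMSO for no effect and reference compound for full effect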); settings: V-ATPase proton transport, at 10 µM, stronger effect = higher value
# [16] = system: anti-desmoglein-3 scFv antibody binding to human DSG3; assay: blockers of pathogenic pemphigus antibody–desmoglein-3 binding – biochemical, validation compound set, bead-based, flow cytometry, pilot screen (AID 588368;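 active = binding below the plate cutoff, the plate median minus 3 SD, with a reading above zero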;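 note: signal is the median channel fluorescence of bead-bound GFP antibody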); settings: Protein G beads, DSG3-Fc, scFv-GFP binding, at 10 µM, stronger effect = lower value
# [17] = Nile Red efflux blockade in pump-expressing yeast – validation compound set, multiplex, phenotypic, pilot screen (AID 588506;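 active = efflux inhibition above 0.42, the validation set average plus 4 SD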;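 note: Nile Red retained in cells so higher fluorescence means more efflux inhibition; 0 = negative control wells and 1 = enniatin B 25 µM full block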); settings: S. cerevisiae pump-expressing triplex, Nile Red efflux flow cytometry; at 10 µM; stronger effect = higher value; the pumps come from Candida albicans
# [18] = biological target: ATP-binding cassette sub-family B member 6 (Homo sapiens) (UniProt Q9NP58); assay: blockers of ABCB6-driven porphyrin uptake – K562-ABCB6 cells, flow cytometry, validation set, pilot screen (AID 588550;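 active = inhibition above the screen-wide mean plus 3 SD, about 51%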;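 note: 0% = DMSO wells and 100% = benzethonium chloride 70 µM positive control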); settings: K562-ABCB6 porphyrin accumulation, 1 h, at 10 µM, stronger effect = higher value
# Sequence of ATP-binding cassette sub-family B member 6 (Homo sapiens) (Q9NP58 whole entry, looked up): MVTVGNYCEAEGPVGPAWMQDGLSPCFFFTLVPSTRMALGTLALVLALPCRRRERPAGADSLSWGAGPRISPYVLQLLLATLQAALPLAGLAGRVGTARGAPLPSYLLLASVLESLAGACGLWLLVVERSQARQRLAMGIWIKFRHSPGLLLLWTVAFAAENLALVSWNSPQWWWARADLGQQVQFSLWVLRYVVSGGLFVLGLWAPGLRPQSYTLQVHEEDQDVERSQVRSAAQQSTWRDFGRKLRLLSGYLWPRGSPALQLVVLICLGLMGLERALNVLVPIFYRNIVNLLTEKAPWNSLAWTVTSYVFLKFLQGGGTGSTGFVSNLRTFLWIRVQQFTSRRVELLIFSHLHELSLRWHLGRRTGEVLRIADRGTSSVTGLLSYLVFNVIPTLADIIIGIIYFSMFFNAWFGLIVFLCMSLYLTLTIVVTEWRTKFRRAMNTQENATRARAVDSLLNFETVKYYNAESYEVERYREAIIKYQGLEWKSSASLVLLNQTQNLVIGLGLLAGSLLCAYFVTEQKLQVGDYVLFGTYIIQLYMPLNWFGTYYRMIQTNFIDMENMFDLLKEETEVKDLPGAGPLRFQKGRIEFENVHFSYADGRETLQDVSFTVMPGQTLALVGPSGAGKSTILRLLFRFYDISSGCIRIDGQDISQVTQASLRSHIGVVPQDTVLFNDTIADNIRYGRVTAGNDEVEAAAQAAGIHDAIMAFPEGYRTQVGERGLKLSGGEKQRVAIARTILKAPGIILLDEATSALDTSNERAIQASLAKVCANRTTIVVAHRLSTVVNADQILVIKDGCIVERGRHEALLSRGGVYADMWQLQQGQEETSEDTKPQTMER
# [19] = AML differentiation inducers, ER-HoxA9 marrow cells – cell-based, GFP/MAC1 double positive, flow cytometry, validation set, primary screen (AID 588685;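 active = differentiation response of at least 50%, scaled between solvent and reference control, from cells with both markers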;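 note: compound exposure lasts four days before antibody staining and flow analysis; 0% = DMSO wells and 100% = 5 µM fulvestrant positive control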); settings: stronger effect = higher value, normalized: vehicle 0, fulvestrant 100
# [20] = biological target: Beta-2 adrenergic receptor (Homo sapiens) (UniProt P07550); assay: agonist-induced loss of surface beta2AR – cell-based, FAP fluorogen, flow cytometry, validation set, pilot screen (AID 504459;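 active = percent response above 42, roughly 3 SD of non-fluorescent test compounds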;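 note: agonist-driven loss of surface beta2AR via internalization measured by FAP dye flow cytometry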); settings: Am2.2-beta2AR cells, at 10 µM, stronger effect = higher value
# Sequence of Beta-2 adrenergic receptor (Homo sapiens) (P07550 whole entry, looked up): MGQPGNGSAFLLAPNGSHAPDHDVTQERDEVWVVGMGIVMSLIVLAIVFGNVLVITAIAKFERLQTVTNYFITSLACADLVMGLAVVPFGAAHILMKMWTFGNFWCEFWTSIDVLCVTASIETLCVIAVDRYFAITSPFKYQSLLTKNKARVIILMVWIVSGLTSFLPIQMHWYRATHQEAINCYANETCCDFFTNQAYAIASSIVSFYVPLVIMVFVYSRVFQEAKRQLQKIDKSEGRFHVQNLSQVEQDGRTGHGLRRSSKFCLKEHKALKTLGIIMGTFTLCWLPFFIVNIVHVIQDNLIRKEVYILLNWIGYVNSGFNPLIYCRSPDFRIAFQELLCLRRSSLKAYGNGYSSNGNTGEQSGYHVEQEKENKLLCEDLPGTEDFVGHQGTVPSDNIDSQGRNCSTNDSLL
# [21] = measured here: daughter cell gate
# [22] = measured here: mother cell gate
# [23] = measured here: daughter cell gate response
# [24] = measured here: mother cell gate response
smiles,measurement,setting,value
CC(=O)[C@@]1(O)CC[C@H]2[C@@H]3CCC4=CC(=O)CC[C@]4(C)[C@H]3[C@@H](O)C[C@@]21C,percent of DMSO control GFP,[1],104% (inactive)
same,GFP response vs DMSO,[2],95.9% (inactive)
same,percent response of DMSO control,[3],94.9% (inactive)
same,GFP response vs DMSO,[4],90.3% (inactive)
same,"GFP response, % of DMSO",[5],96.4% (inactive)
same,GFP response vs DMSO,[6],99.3% (inactive)
same,GFP response vs DMSO,[6]; [21],99.3%
same,GFP response vs DMSO,[6]; [22],99.7%
same,GFP response relative to DMSO,[7],97.7% (inactive)
same,GFP response relative to DMSO,[7]; [23],97.9%
same,GFP response relative to DMSO,[7]; [24],96.5%
same,GFP response vs DMSO,[8],102% (inactive)
same,"GFP response, % of DMSO",[9],96.4% (inactive)
same,"GFP response, % of DMSO",[9]; [21],98.3%
same,"GFP response, % of DMSO",[9]; [22],94.5%
same,double positive events,[10],56.2%
same,vesicle binding response,[10],182% (inactive)
same,inhibition,[11],12.8% (inactive)
same,superoxide response (% of plate),[12],89.3% (inactive)
same,aptamer binding inhibition,[13],1% (inactive)
same,inhibition,[14],-12.8% (inactive)
same,response,[15],4.15% (inactive)
same,binding (% of control),[16],100% (inactive)
same,efflux inhibition (fraction of control),[17],-0.2 (inactive)
same,inhibition,[18],10% (inactive)
same,differentiation response,[19],-3.43% (inactive)
CC(=O)OCC(=O)[C@H]1CC[C@H]2[C@@H]3CCC4=CC(=O)CC[C@]4(C)[C@H]3CC[C@]12C,percent of DMSO control GFP,[1],89.1% (inactive)
same,GFP response vs DMSO,[2],103% (inactive)
same,percent response of DMSO control,[3],108% (inactive)
same,GFP response vs DMSO,[4],73.2% (inactive)
same,"GFP response, % of DMSO",[5],86.3% (inactive)
same,GFP response vs DMSO,[6],95.8% (inactive)
same,GFP response vs DMSO,[6]; [21],96.7%
same,GFP response vs DMSO,[6]; [22],96.5%
same,GFP response relative to DMSO,[7],103% (inactive)
same,GFP response relative to DMSO,[7]; [23],99.3%
same,GFP response relative to DMSO,[7]; [24],106%
same,GFP response vs DMSO,[8],97.5% (inactive)
same,"GFP response, % of DMSO",[9],97.8% (inactive)
same,"GFP response, % of DMSO",[9]; [21],98.3%
same,"GFP response, % of DMSO",[9]; [22],99.1%
same,double positive events,[10],52.1%
same,vesicle binding response,[10],113% (inactive)
same,inhibition,[11],-1.3% (inactive)
same,superoxide response (% of plate),[12],119% (inactive)
same,aptamer binding inhibition,[13],-1% (inactive)
same,response,[20],-16.7% (inactive)
same,inhibition,[14],-3.8% (inactive)
same,response,[15],-1.21% (inactive)
same,binding (% of control),[16],105% (inactive)
same,efflux inhibition (fraction of control),[17],-0.28 (inactive)
same,inhibition,[18],8% (inactive)
same,differentiation response,[19],-1.64% (inactive)
CC(=O)OCC(=O)[C@@]1(O)CC[C@H]2[C@@H]3CCC4=CC(=O)CC[C@]4(C)[C@H]3[C@@H](O)C[C@@]21C,percent of DMSO control GFP,[1],101% (inactive)
same,GFP response vs DMSO,[2],104% (inactive)
same,percent response of DMSO control,[3],96.6% (inactive)
same,GFP response vs DMSO,[4],97.3% (inactive)
same,"GFP response, % of DMSO",[5],103% (inactive)
same,GFP response vs DMSO,[6],95.8% (inactive)
same,GFP response vs DMSO,[6]; [21],97.1%
same,GFP response vs DMSO,[6]; [22],97.7%
same,GFP response relative to DMSO,[7],96.7% (inactive)
same,GFP response relative to DMSO,[7]; [23],99.2%
same,GFP response relative to DMSO,[7]; [24],95.1%
same,GFP response vs DMSO,[8],100% (inactive)
same,"GFP response, % of DMSO",[9],99.7% (inactive)
same,"GFP response, % of DMSO",[9]; [21],101%
same,"GFP response, % of DMSO",[9]; [22],98.5%
same,double positive events,[10],62.5%
same,vesicle binding response,[10],4910% (inactive)
same,inhibition,[11],-4.6% (inactive)
same,superoxide response (% of plate),[12],101% (inactive)
same,aptamer binding inhibition,[13],-1% (inactive)
same,response,[20],6.11% (inactive)
same,inhibition,[14],-11.1% (inactive)
same,response,[15],2.08% (inactive)
same,binding (% of control),[16],98.4% (inactive)
same,efflux inhibition (fraction of control),[17],-0.26 (inactive)
same,inhibition,[18],-2% (inactive)
same,differentiation response,[19],-1.71% (inactive)
